HT1080-NT tox – kills 2HG-producing HT-1080-NT fibrosarcoma cells; HT-1080-NT fibrosarcoma viability, CellTiter-Glo ATP luminescence, 48 h; Potency, µM (highest dose often 46.1 µM), inactives show top-dose activity, negative = less viability, hits mostly cytotoxic; 1.6% of 360,000 active; AID 686970;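 also: NT is the 2HG producing partner of a matched IDH1 knockdown line; 0% = DMSO-treated cells and -100% = media-only wells without cells; nearly all actives have a fitted effect of over 55% in size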
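Luminescent CellTiter-Glo readout after 48 hours of compound exposure at 37 degrees C defined viability of HT-1080-NT cells. Activity was normalized to DMSO wells and cell-free media wells; concentration-response curves were fitted and assigned curve classes.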
HT1080 IDH1KD tx – kills HT-1080 cells with IDH1 knockdown; Potency, µM (series often up to 46.1 µM), for inactives: top-dose activity, negative = toxicity, actives largely listed as cytotoxic; HT-1080 IDH1 knockdown viability, ATP luminescence, 48 h; 2% of 360,000 active;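 also: 0% = DMSO wells and -100% = cell-free medium wells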
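After a 2 h attachment period, IDH1KD HT-1080 cells took pin-transferred compound for 48 h at 37 °C; ATP-based luminescence after 10 min room-temperature reagent incubation reported viability.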
TDP1 cell noCPT – qHTS for Inhibitors of human tyrosyl-DNA phosphodiesterase 1 (TDP1): qHTS in cells in absence of CPT; DT40 Tdp1-/- hTDP1 cells, no CPT, ATP luminescence, 48 h; Potency, µM (doses to about 46.2 µM), for inactives: top-dose activity change, negative = growth inhibition, hits mostly inhibitors; AID 686978, 2013; 15% of 420,000 active; also: % is scaled to controls: 0 for no effect and ±100 for the full control effect; nearly all actives have a fitted effect of over 55% in size
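DT40 Tdp1-/-;hTDP1 cells, no CPT (DMSO vehicle only), 400 cells/well; compounds pin-transferred; ≥48 hr, 37 °C; CellTiter-Glo 30 min RT dark, luminescence read.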
DT40 TDP1 CPT – DT40-hTDP1 cell growth loss with CPT; chicken DT40 Tdp1-/-;hTDP1 cells + 20 nM CPT, ATP luminescence, 48 h; Potency, µM (titrated, usually from 46.2 µM), for inactives: at the top dose activity change, negative = growth inhibition, usual class: inhibitors; 12% of 420,000 active; AID 686979; also: % is scaled to controls: 0 for no effect and ±100 for the full control effect; nearly all actives have a fitted effect of over 55% in size
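Chicken DT40 Tdp1-/- cells complemented with human TDP1, 400 cells/well, exposed to compounds plus 20 nM camptothecin for at least 48 h at 37 C; viability read as ATP content by CellTiter-Glo luminescence.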
TGFb SMAD3 inh – TGF-b pathway inhibition. HepG2 CAGA-GFP TGF-b/SMAD3 reporter, GFP fluorescence, 18 h; TGF-beta stimulated, 500 pg/mL final. Potency, µM (highest dose often 46.1 µM), for inactives: at the highest dose activity, negative = inhibition, most hits filed as inhibitors. 1.2% of 410,000 active. AID 588855; also: % is scaled to controls: 0 for no effect and ±100 for the full control effect; nearly all actives have a fitted effect of over 65% in size
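Cell-based qHTS in HEPG2 carrying a CAGA-GFP Smad reporter; compounds added before 500 pg/mL final TGF-beta, 18 h incubation at 37 degrees C, GFP fluorescence quantified per cell by imaging cytometry.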
HepG2 viability – kills HepG2 cells in TGF-b inhibitor counter-screen. HepG2 CAGA-GFP viability, ATP luminescence, 18 h. Potency, µM (highest dose often 46.1 µM), for inactives: top-dose activity change, negative = cytotoxicity, actives largely listed as cytotoxic. 0.76% of 410,000 active
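CellTiter-Glo luminescence gave cytotoxicity after 18 hours at 37 degrees C. The cells were HepG2 CAGA-GFP in 1% FBS DMEM, stimulated with 500 pg/mL TGF-beta after compound addition. %Activity was normalised to no-cell wells (complete cell-killing) and DMSO (no toxicity), and curves were fitted and classified.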
The depositor's hits bear a star; ? = inconclusive; . = no result shown; [ ] = another dose, or the depositor's remark. Only some compounds are listed: those with a hit (about 17% of all), similar ones and a draw of the others. Calls follow the shape of the dose curve; as a rule, active = well fitted curve in the direction sought with a large enough effect; inconclusive = small, poorly fitted or top-dose-only effect, or another doubt; inactive = no such curve, though single readings can be large; an effect the other way counts as inactive or inconclusive. Potency is read from the fitted curve at half-maximal effect.

SMILES | HT1080-NT tox | HT1080 IDH1KD tx | TDP1 cell noCPT | DT40 TDP1 CPT | TGFb SMAD3 inh | HepG2 viability
CC(C)(C)NC(=O)CSc1nc2ccccc2n1-c1ccccc1 | -17.1% | -7.9% | ? | -73.4% | -4.2% | -15.8%
Cc1ccccc1/C=C1\CCCc2ccccc2C1=O | -15.2% | -15.5% | -26.4% | -21.1% | -4.2% | -28.1%
CCN(CC)c1ccc(/C=N/NC(=O)c2nnn(-c3nonc3N)c2CN(C)C2CCCCC2)cc1 | -3.4% | -3.0% | ? | 3.9% | -5.1% | 25.2%
Cc1cc2c(cc1S(=O)(=O)Nc1cccc(Cl)c1C)OCCN2C | . | . | 18.4µM* | ? | ? | -76.0%
Cc1ccc(NC(=O)c2cc(N3CCOCC3)nc3ccccc23)cc1 | 10µM* | ? | ? | 23.1µM* | -6.7% | -6.5%
Cc1ccc(Cn2c(CCNc3nc(-c4ccc(Cl)c([N+](=O)[O-])c4)cs3)nc3cc(C(=O)NCCCO)ccc32)cc1 | ? | ? | 13µM* | 10.3µM* | ? | -50.0%
Cc1ccc2nc(N=C(N)N)nc(C)c2c1 | ? | ? | 23.1µM* | ? | ? | -16.3%
CN(C)CCCNC(=O)C[C@H]1C[C@H](C(=O)N2CCOCC2)[C@@]2(C)c3[nH]c4cc(-c5ccco5)ccc4c3CCN2C1=O | -10.8% | -3.5% | -6.1% | ? | -0.7% | -5.4%
O=C(Nc1cc(Cl)cc(Cl)c1)C(c1ccccc1)N1CCCCC1 (stereo not drawn) | -2.9% | -22.9% | ? | 20.6µM* | -2.9% | 3.4%
Cc1cccc(Cn2ncc(Cl)c(Cl)c2=O)c1 | 12.6µM* | 7.08µM* | 9.2µM* | 11.6µM* | ? | -90.9%
Cc1ccn2c(Nc3c(C)cccc3C)c(-c3ccsc3)nc2c1 | . | . | 23.1µM* | 20.6µM* | ? | -40.1%
COc1ccccc1N(CC(O)Cn1c(C)nc2ccccc21)S(=O)(=O)c1ccccc1 (stereo not drawn) | 3.5% | 19.2% | 29.1µM* | ? | 1.5% | -5.5%
COc1ccc(-c2cn(-c3ccc(C)cc3)c(S(=O)(=O)CC(=O)Nc3ccc(F)cc3)n2)cc1 | . | . | 20.6µM* | 16.4µM* | -26.3% | -36.8%
CC(C)(C)C(=O)Nc1ccccc1N1CCN(C(=O)c2ccc(Cl)cc2)CC1 | -0.2% | -3.8% | ? | ? | 7.2% | -2.4%
Cc1nn(C)cc1S(=O)(=O)Nc1ncccn1 | 18.4% | 10.3% | 1.7% | 8.8% | 0.0% | 2.3%
O=C1c2cccc(O)c2C(=O)c2c(O)cc(CO)cc21 | 1.3% | 6.2% | -32.5% | -25.0% | 0.5% | -4.1%
O=C(Nc1nc2n(n1)C(c1ccccc1)C=C(c1ccccc1)N2)c1ccco1 (stereo not drawn) | 23.5% | 14.9% | 10.9% | 6.2% | 0.0% | 5.6%
COc1ccc(Nc2nc3c(c(=O)n(C)c(=O)n3C)n2CCO)cc1 | 3.4% | -0.4% | 0.3% | -17.2% | 0.6% | -1.5%
COc1ccc(NC(=O)CN(C)C2=NS(=O)(=O)c3ccccc32)cc1Cl | 6.0% | 7.7% | -5.1% | -17.8% | -0.2% | 2.0%
Cn1cc(C(=O)N/N=C/C2=C(N3CCOCC3)C(=C/c3ccc([N+](=O)[O-])cc3)/CC2)ccc1=O | -4.9% | -3.0% | -27.1% | ? | 7.1% | 11.7%
COC(=O)c1ccc(C(=O)Nc2ccc3nc(-c4ccncc4)[nH]c3c2)cc1 | -0.9% | 11.5% | -12.0% | ? | 0.7% | -4.7%
Cc1ccccc1NC(=O)CSc1nnc(-c2ccccc2)n1-c1ccccc1 | -5.5% | -5.5% | ? | -74.6% | -22.7% | -20.9%
CC(=O)c1cc(F)c(N2CCCC2)cc1C | 3.7% | 0.0% | 20.6µM* | 20.6µM* | 4.3% | -20.4%
O=C(Nc1cccc(S(=O)(=O)N2CCCC2)c1)c1ccco1 | -2.3% | 0.0% | ? | 0.9% | -12.0% | -13.1%
COc1ccc(S(=O)(=O)N2CCCC(C(=O)NCc3cccnc3)C2)cc1 (stereo not drawn) | 9.8% | -8.1% | ? | -7.8% | -0.2% | 11.3%
SMILES | HT1080-NT tox | HT1080 IDH1KD tx | TDP1 cell noCPT | DT40 TDP1 CPT | TGFb SMAD3 inh | HepG2 viability
CC1=Nc2cc(C(=O)NC3CCC(C)CC3)ccc2Sc2c(C)ccc(C)c21 (stereo not drawn) | . | . | . | . | ? | -25.1%
C=CCCC(=O)N1C[C@H]2CCN(C)[C@H]2C[C@H]1c1ccc(Br)cc1 | 1.3% | 11.9% | -6.6% | -19.0% | ? | -10.5%
Cc1cnn(C(=S)NCc2ccc(Cl)cc2)c1 | ? | ? | 23.1µM* | ? | -19.9% | -21.3%
COc1ccc(Cl)cc1NC(=O)CSc1nccn1Cc1ccco1 | . | . | ? | ? | -23.0% | -6.9%
Cc1ccc(C)c(C(=O)CN2C(=O)c3ccccc3S2(=O)=O)c1 | -2.9% | 9.2% | -2.4% | -0.5% | 0.2% | 3.9%
CC(=O)c1ccccc1OCC(O)CN1CCN(CCN2C(=O)c3cccc4cccc(c34)C2=O)CC1 (stereo not drawn) | ? | ? | 6.51µM* | 6.51µM* | ? | 0.4%
CCOc1ccccc1N1CC(c2nc3ccccc3n2CCOc2ccccc2)CC1=O (stereo not drawn) | . | . | -24.1% | -27.1% | ? | -45.4%
CCC(=O)c1cc(F)c(N2CCN(C(=O)Cc3ccccc3)CC2)cc1C | 1.1% | -9.8% | 14.6µM* | 20.6µM* | 3.5% | -17.6%
Cc1ccc(N2CCN(C(=O)c3c(C)oc4ncnc(N5CCCCC5)c34)CC2)c(C)c1 | . | . | 7.31µM* | 16.4µM* | ? | -34.3%
